Shown is part of a subset that was picked to be rich in hits.
BLM helicase inh = inhibitors of human Bloom syndrome helicase BLM; recombinant BLM DNA unwinding, fluorescence dequenching; AID 2528; Potency, µM (highest dose often 56.1 µM), for inactives: at the highest dose activity change, negative = inhibition, most hits filed as inhibitors; P54132; 350,000 tested, 0.2% active;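 note: plate controls were vehicle for no effect and no enzyme for full effect; nearly all actives have a fitted effect of over 35% in size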
RECQ1 inh = blocks DNA unwinding by human RECQ1 | AID 2549 | 240,000 tested, 0.54% active | RECQ1 DNA unwinding, red fluorescence kinetic read | Potency, µM (highest dose often 57.3 µM), for the others: top-dose activity, negative = inhibition, usual class: inhibitors;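 note: plate controls were vehicle for no effect and no enzyme for full effect; nearly all actives have a fitted effect of over 30% in size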
Target sequence (P46063 whole entry, looked up): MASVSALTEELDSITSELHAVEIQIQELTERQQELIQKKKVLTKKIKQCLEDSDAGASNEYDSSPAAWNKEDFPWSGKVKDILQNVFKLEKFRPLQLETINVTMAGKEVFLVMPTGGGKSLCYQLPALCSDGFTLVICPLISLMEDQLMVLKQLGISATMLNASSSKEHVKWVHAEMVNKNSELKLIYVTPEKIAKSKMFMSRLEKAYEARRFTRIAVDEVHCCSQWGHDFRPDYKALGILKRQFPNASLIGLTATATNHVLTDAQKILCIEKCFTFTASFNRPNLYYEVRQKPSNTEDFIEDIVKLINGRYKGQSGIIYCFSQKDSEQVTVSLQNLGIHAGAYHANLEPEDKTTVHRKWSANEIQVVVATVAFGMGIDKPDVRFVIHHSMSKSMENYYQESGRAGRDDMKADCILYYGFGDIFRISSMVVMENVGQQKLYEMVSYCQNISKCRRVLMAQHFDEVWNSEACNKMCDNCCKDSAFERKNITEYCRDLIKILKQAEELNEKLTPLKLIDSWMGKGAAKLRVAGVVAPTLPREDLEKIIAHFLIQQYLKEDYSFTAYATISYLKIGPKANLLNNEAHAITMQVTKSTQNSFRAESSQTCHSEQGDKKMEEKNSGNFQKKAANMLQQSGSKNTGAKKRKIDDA
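50 nM RECQ1T1 preincubated 15 min with compound in Tris pH 8.0 buffer with MgCl2, DTT, Tween-20 and 2.5 ug/ml poly(dI-dC); started with 200 nM TAMRA/BHQ-2 forked duplex and 2 mM ATP. Unwinding read as fluorescence (525/598 nm), two reads 2 h apart.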
JMJD2E inh = blocks human JMJD2E demethylase activity; JMJD2E catalytic domain, FDH-coupled NADH fluorescence (FDH is formaldehyde dehydrogenase); AID 2147; Potency, µM (series often up to 57.1 µM), for inactives: at the top dose activity change, negative = inhibition, usual class: inhibitors; 230,000 tested, 1.6% active; active = well fitted inhibition curve with a large enough effect, not every such curve was filed as active; inconclusive = small, poorly fitted or top-dose-only effect, or another doubt; inactive = no such curve, though single readings can be large or run the other way;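 note: 0% = wells with enzyme and -100% = buffer wells without enzyme; nearly all actives have a fitted effect of over 50% in size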
L3MBTL1 block = blocks human L3MBTL1; Q9Y468; AlphaScreen L3MBTL1–H3K9me1 peptide binding; Potency, µM (titrated, usually from 57.1 µM), for inactives: at the highest dose activity, negative = inhibition, usual class: inhibitors; 230,000 tested, 0.66% active; AID 485360; note: nearly all actives have a fitted effect of over 60% in size
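AlphaScreen assay: L3MBTL1 (50 nM final) was preincubated 30 min at room temperature with biotinylated H3(1-15)K9me1 peptide (75 nM final), then 30 min with library compounds; streptavidin donor and nickel chelate acceptor beads (10 ug/mL final) added, 30 min dark.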
APE1 inh = APE1 (human) endonuclease inhibition | P27695 | recombinant APE1, TAMRA/BHQ-2 abasic DNA cleavage fluorescence | Potency, µM (series often up to 65.8 µM), for the others: at the top dose activity change, negative = inhibition, usual class: inhibitors | 350,000 tested, 0.35% active | AID 2517;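 note: plate controls were vehicle for no effect and reference inhibitor for full effect; nearly all actives have a fitted effect of over 55% in size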
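0.75 nM APE1 + cpd, 15 min RT; start w/ 50 nM TAMRA/BHQ-2 THF-abasic dsDNA; kinetic fluor 525/598 nm ×3 reads @60 s; Δ(read3−read1); normalized to DMSO and NSC13755 control wells.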
An asterisk follows results filed as active; i = inactive; ? = inconclusive; . = no result shown; [ ] = dose if it differs, or a comment. Unless noted, calls come from the whole dose curve; as a rule, active = well fitted curve in the direction sought with a large enough effect; inconclusive = small, poorly fitted or top-dose-only effect, or another doubt; inactive = no such curve, though single readings can be large; an effect the other way counts as inactive or inconclusive. Unless noted, % is set by controls: 0 for no effect and ±100 for the full control effect; potency is the fitted concentration of half-maximal effect.

SMILES	BLM helicase inh	RECQ1 inh	JMJD2E inh	L3MBTL1 block	APE1 inh
O=C(COC(=O)C1CC2CCCC(C1)C2=O)NNC(=O)c1ccccc1Br (centres undefined)	.	.	.	5%	18%
COc1ccc2ccc3c(c2c1)N=CC1(O3)N(C)c2ccccc2C1(C)C (centres undefined)	-8%	?	14µM*	32µM*	-7%
Nc1ccc(N2CCN(c3ccc(F)cc3)CC2)cc1	0%	i	-24%	-14%	10%
CCNc1nc(NCC)n2c(SCC(=O)Nc3ccc(Br)cc3F)nnc2n1	.	.	.	-9%	?
Clc1ccc(Nc2ncn[nH]2)c(Cl)c1	-11%	i	-8%	10%	2%
CCOc1cc(CNc2ccc(N3CCCC3)cc2)cc(Cl)c1OC	-12%	-1%	16µM*	?	-1%
Oc1c(I)cc(Cl)c2cccnc12	-2%	-12%	14µM*	?	-6%
COC(=O)c1cc(NC(=O)c2cccc(C(F)(F)F)c2)c(=O)oc1C/C=N/OCc1cccc(Cl)c1Cl	-15%	-4%	20µM*	.	7%
COc1ccc(NC(=O)COC(=O)c2cc3c(s2)CCC3)cc1	.	.	.	?	5.3µM*
COc1ccc(C2Nc3ccc4ccccc4c3-c3c2c(=O)oc2ccccc32)cc1 (centres undefined)	-14%	6%	3.2µM*	.	-2%
CCCSc1nnc(NC(=O)CSc2sc3c(O)cc(=O)[nH]c3c2C#N)s1	22µM*	.	.	.	64%[12.4 µM]
CC(=O)c1cccc(N(C(=O)Cn2nnc3ccccc32)C(C(=O)NC2CCCCC2)c2cn(C)nc2C)c1 (centres undefined)	2%	-11%	10%	.	0%
O=C(Nc1nc(-c2ccccn2)cs1)Nc1ccc(F)cc1F	-8%	.	.	.	24%
CCOC(=O)C1C(=O)C=C(C)C(C(=O)OCC)C1c1cccc([N+](=O)[O-])c1 (centres undefined)	-8%	.	.	-3%	-14%
CCOc1ccc(Nc2nc(NCC3CCCO3)c3ccccc3n2)cc1 (centres undefined)	28µM*	?	-14%	.	14%
CCOc1cc(N2CCOCC2)c(OCC)cc1NC(=O)[C@H](C)N1C(=O)C2CC=CCC2C1=O (some centres undefined)	-3%	i	-4%	1%	?
CNC(=O)c1ccc2c(c1)N(Cc1ccccc1Cl)C(=O)c1ccccc1S2	-3%	.	.	.	.
Oc1c(Br)cc(Br)cc1/C=N/NC(=S)N[C@H]1CC2C=CC1C2 (some centres undefined)	-20%	-24%	8.9µM*	-70%	-3%
CC1(C)CC2CC(C)(CN2C(=O)COC(=O)c2ccc(O)cc2O)C1 (centres undefined)	.	.	.	-12%	11µM*
CCOC(=O)c1c(C)n(-c2ccc(C)cc2)c2ccc(OCC(O)CNCC3CCCO3)cc12 (centres undefined)	-3%	i	28µM*	.	-10%
COC(=O)c1cccc(-n2c(CCC(=O)O)ccc2-c2cccs2)c1	-4%	i	25µM*	-13%	-2%
Cc1cccnc1NC(=O)c1ccc(Br)o1	.	.	.	7%	4%
COc1cc(CN2CCN(S(=O)(=O)c3ccccc3)CC2)cc(OC)c1OC	-1%	.	.	5%	13%
O=C(N/N=C/c1ccc(O)c(O)c1)c1cccc(S(=O)(=O)N2CCCCC2)c1	-9%	i	16µM*	-3%	16%
O=C(Nc1cccc(C(F)(F)F)c1)Oc1ccc(Cl)c2cccnc12	-8%	i	?	25µM*	3%
SMILES	BLM helicase inh	RECQ1 inh	JMJD2E inh	L3MBTL1 block	APE1 inh
O=C(N/N=C/C=C\c1ccco1)c1cccs1	18µM*	-12%	?	6.3µM*	9%
O=C(NC(=S)N1CCOCC1)c1ccccc1Cl	4%	.	.	.	3%
Cc1ccccc1N=Nc1ccc(O)c2ncccc12	0%	-3%	-25%	25µM*	2%
COc1cc(OC)c(C(=O)Nc2cc(Cl)ccc2-n2cncn2)cc1OC	.	.	.	-4%	-15%
CCOc1cc(N2CCOCC2)c(OCC)cc1NC(C)C(=O)N1CCC(C)CC1 (centres undefined)	-2%	-6%	11µM*	2%	1%
Cc1ccc(-c2csc3nnc(SCC(=O)Nc4nsc(-c5ccccc5)n4)n23)cc1	-10%	-13%	-9%	.	-1%
CSc1nc(N2CCN(CCO)CC2)c2sc3nc(-c4ccco4)c4c(c3c2n1)CCC4	13µM*	-2%	-25%	-7%	17%
O=S(=O)(c1ccc2ccccc2c1)N1CCOCC1	0%	.	.	.	30%
Fc1ccc(C2NCCn3cccc32)cc1 (centres undefined)	-1%	i	20µM*	-8%	-5%
Nc1ccc2nc3c(=O)n(CCc4ccccc4)c(=O)[nH]c3nc2c1	-14%	-1%	1.8µM*	.	-11%
CS(=O)(=O)c1ccc(C(=O)Nc2nc(-c3ccco3)c(-c3ccco3)s2)cc1	.	.	.	7.1µM*	-19%
CC(C)=CCC/C(C)=C/CNC(=O)C[C@H]1C[C@H](C(=O)N(C(C)C)C(C)C)[C@@]2(C)c3[nH]c4cc(CCC(=O)N(C)C)ccc4c3CCN2C1=O	.	.	.	-2%	-9%
CCNc1ncc2nc(-c3ccccc3)c(=O)n(CCc3ccccc3)c2n1	-3%	i	.	.	22%
CC(C)c1ccc(C(=O)Nc2cccnc2)cc1	-4%	.	.	4%	6%
C/C(=N/Nc1ccc(C(=O)O)cc1)c1ccc(O)c(O)c1O	-1%	0%	8.9µM*	14µM*	?
O=C(N/N=C/c1ccncc1)c1cccc(S(=O)(=O)Nc2ccc(Cl)cc2)c1	?	i	3.5µM*	.	15%
Cc1cccc(NS(=O)(=O)c2cc(C(=O)NCc3ccccn3)ccc2C)c1	-7%	.	.	.	10%
O=C(N/N=C/c1cccnc1)c1cccc(S(=O)(=O)Nc2cccc(Cl)c2)c1	-6%	-4%	-10%	11%	1%
O=C(O)CCc1ccc(-c2ccccc2)n1CC(=O)O	-8%	-4%	?	-13%	6%
O=C(CS(=O)(=O)c1ccccc1)Nc1nc2ccccc2s1	-17%	14%	10%	-9%	-3%
C=CCn1nc([N+](=O)[O-])nc1Sc1cccc2cccnc12	4%	-1%	-6%	28µM*	-6%
CO[C@@H]1C=CO[C@]2(C)Oc3c(C)c(O)c4c(O)c(c(C=NN5CCN(C)CC5)c(O)c4c3C2=O)NC(=O)C(C)=CC=C[C@H](C)[C@H](O)[C@H](C)[C@H](O)[C@H](C)[C@H](OC(C)=O)[C@H]1C	2%[21.4 µM]	i	-29%[25.5 µM]	.	-1%[21 µM]
CC(C)NC(=O)N1CCC2(CC1)CCN(C(=O)c1ccco1)CC2	-3%	-5%	.	.	2%
O=C(Cc1c(O)c2ccccc2oc1=O)c1ccc(C(F)(F)F)cc1	-5%	.	.	.	31%
COc1cc([N+](=O)[O-])cc(/C=N/NC(=O)CSc2nnc(-c3ccccc3)n2C)c1O	-2%	-3%	20µM*	.	-3%
